MazF activator – MazEF (E. coli) toxin RNase activation | P0AE70 | FAM/BHQ RNA-DNA oligo cleavage fluorescence, 5 h | activation, % at 20 µM | 350,000 compounds, 0.32% hits | AID 504720; in the data active means activation above about 50%
BoNT A protease – inhibitors of Botulinum neurotoxin A light chain protease; multiplex microsphere protease substrate cleavage, flow cytometry; AID 588499; inhibition, % at 10 µM; 360,000 compounds, 0.17% hits; further: plate controls were buffer without enzyme for full effect and enzyme alone for no effect
Anthrax LF prot – inhibitors of Bacillus anthracis lethal factor protease. multiplex microsphere protease cleavage assay, LF. inhibition, % at 10 µM. AID 588501. 360,000 compounds, 0.12% hits. P15917; further: plate controls were buffer without enzyme for full effect and enzyme alone for no effect
BoNT F protease – blocks Botulinum neurotoxin F light chain protease. Multiplex microsphere protease cleavage assay, flow cytometry. inhibition, % at 10 µM. 360,000 compounds, 0.22% hits. AID 588497; in the data active means inhibition above about 35%, passing the limit was not always enough; inconclusive means no clear call, values can overlap the other calls; further: plate controls were buffer without enzyme for full effect and enzyme alone for no effect
Autofluor counter – counter-screen for toxin protease inhibitors: compound fluorescence. compound autofluorescence counterscreen, microsphere flow cytometry; active compounds read high. fluorescence intensity (no concentration beside the values). 360,000 compounds, 3.1% hits; in the data active means fluorescence intensity above about 16000; inconclusive means no clear call, values can overlap the other calls
Starred values were filed as active, the others as inactive; ? = inconclusive; nt = no result given. This is a sample that favours compounds with a hit; in the whole collection about 3.6% have one here. Unless noted, no stated cut-off is given here; in the data, active means inhibition above about 30%; inconclusive means no clear call, values can overlap the other calls; inactive means below that.

SMILES	MazF activator	BoNT A protease	Anthrax LF prot	BoNT F protease	Autofluor counter
CCOC(=O)c1cnn(-c2nc(-c3ccccc3)cs2)c1C(F)(F)F	-15.1	-0.1	-2.7	-0.9	2798
CCOC(=O)C1=C(C)N(C[C@@H]2CC[C@@H](Cc3ccc(-c4ccccc4)cc3)O2)C(=O)NC1c1cccc([N+](=O)[O-])c1 (stereo not given in full)	1.6	-0.3	-4.3	0.5	3025
CCOc1cc(C)nc(NCCc2ccc(OC)c(OC)c2)n1	-0.7	-0.1	-1.5	-8.5	10760
COCCC1CCCCN1C(=O)c1ccc(OC2CCN(C(C)=O)CC2)c(OC)c1 (stereo not given)	5.0	-1.2	-1.1	-5.9	5801
O=C(c1cc(Cl)cc(Cl)c1)N1CCC2CC1c1cc(N3CCCCC3)ccc12 (stereo not given)	-12.6	-9.3	-0.3	26.5	24126*
COc1cc(/C=C/C(=O)O)ccc1O	7.8	-1.1	-0.8	-18.8	5977
CCOC(=O)c1c(C)[nH]c(C(=O)NCc2ccccn2)c1C	6.1	5.1	-2.3	3.2	?
COc1ccccc1N1CCN(CC(O)COc2c(OC)cccc2OC)CC1 (stereo not given)	3.1	0.6	-0.6	0.8	19582*
CCN1C(=O)/C(=C/N2CCc3ccccc3C2)SC1=S	-3.7	-49.5	-4.9	?	16177*
Cc1cccc(OC(=O)C2C(c3ccccc3)C(C(=O)O)C2c2ccccc2)c1 (stereo not given)	2.6	2.8	-0.8	5.6	15795
Cc1cccc(Cn2nnc3c2C(=O)c2ccccc2C3=O)c1	-1.1	-0.2	-1.6	-3.2	16137*
Cc1ccc(NC(=O)N2CCN(C/C=C/c3ccccc3)CC2)cc1	3.2	-1.7	-1.0	-7.9	3010
Cc1ccc(-c2nnn(CC(=O)N(Cc3cccs3)C(C(=O)NC3CCCC3)c3ccco3)n2)o1 (stereo not given)	5.0	-1.1	-3.0	0.7	16932*
CCc1nc2ccc(C(=O)NCCN3CCCC3)cn2c1N(C)Cc1ccc(OC)cc1	nt	-0.2	-4.0	-4.3	4284
CCOC(=O)C1=C(C)Nc2ncnn2C1/C=C/c1ccccc1 (stereo not given)	-2.7	4.5	-10.0	4.7	20063*
COc1ccc(CCNC(=O)CSc2ccccn2)cc1	7.8	-0.1	-1.1	-1.8	3982
N#Cc1ccc(N2C(=O)[C@@H]3C(C(=O)c4ccc5ccccc5n4)=NN[C@@H]3C2=O)cc1	120.3*	0.8	1.5	-1.5	2324
Cc1cc(/C=C2/C(=O)NC(=O)N(c3ccc(Br)cc3)C2=O)c(C)n1C	20.5	nt	nt	nt	nt
CS(=O)(=O)N1CCN(C(=O)c2ccc(Cl)s2)CC1	10.6	-1.0	2.6	3.2	4306
CC(C)CCN=Cc1c(O)n(-c2ccccc2)c(=O)c2ccccc12	-0.8	?	-1.3	1.4	22931*
Cc1csc(=O)n1CC(=O)OCC(=O)Nc1ccc(C(N)=O)cc1	-12.3	-5.6	-4.9	-18.8	?
CCC(Sc1ncccc1C(=O)OCCN1CCCC1=O)C(=O)NCc1ccco1 (stereo not given)	3.6	6.5	-6.6	8.4	20951*
Cc1cccc(-n2nnnc2SCn2nnc3ccccc3c2=O)c1	6.7	3.7	-13.8	5.4	20246*
CN(Cc1ccccc1)C(=O)CSc1nnc(-c2ccco2)n1-c1ccccc1	12.0	-1.5	-1.3	-0.5	19956*
CC(C)=CCSc1nnc([C@@H](N)Cc2c[nH]c3ccccc23)o1	-5.7	-0.6	-5.1	-10.5	7689
SMILES	MazF activator	BoNT A protease	Anthrax LF prot	BoNT F protease	Autofluor counter
Cc1cccc(Cn2c(CN3CCN(Cc4ccccc4)CC3)nc3c2c(=O)[nH]c(=O)n3C)c1	14.6	-0.8	4.9	-15.4	5944
O=C(c1cccs1)N1CCN(S(=O)(=O)c2ccccc2)CC1	12.2	-0.9	-1.9	-3.5	16321*
O=C(COc1cccc2c1CCNC2=O)Nc1ccc(F)cc1	1.5	1.7	0.4	3.8	5248
N#CCO/N=C(\c1ccccc1)c1ccncc1	-12.6	?	-1.9	-1.9	16207*
O=C(NC1CCCCC1)C1c2ccccc2OCC(=O)N1Cc1ccc2c(c1)OCO2 (stereo not given)	nt	0.5	-4.2	7.3	4587
CC(NC(=O)c1ccc(F)cc1)C(c1cccs1)N1CCN(C)CC1 (stereo not given)	-1.1	1.1	1.1	0.3	21892*
O=C(c1cc2cc(Cl)ccc2[nH]1)N1CCN(Cc2ccc3c(c2)OCO3)CC1	-3.3	-0.7	-4.4	-8.6	5487
CCc1ccc2oc(C(=O)NCCc3ccc(S(N)(=O)=O)cc3)cc(=O)c2c1	11.7	0.8	5.7	14.2	3304
COCCCNC(=O)CC1C(=O)N(Cc2ccccc2)C(C)c2nc3ccccc3n21 (stereo not given)	1.6	0.3	-0.9	-7.6	2522
O=C(CCCn1c(=S)[nH]c2cc3c(cc2c1=O)OCO3)N1CCN(c2ncccn2)CC1	-5.9	?	-1.9	3.9	20894*
Nc1nnnn1/N=C/c1ccccc1OCc1ccc(Cl)cc1Cl	-9.8	3.2	-0.4	2.0	22215*
